PubChem BioAssay AID1508600 (Functional Genomics Laboratory (NCATS/FGL), 2020)
Screen size: about 53,000 sequences; about 3,700 (7%) were called active. This is one part of a sample in which actives are shown more often than they occur.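 How the source made its calls: active means gene knockdowns whose robust z-score for IL-1 alpha signal is at least 2 or at most -2, so actives lie on both sides; inactive means the rest.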

Test: Components of the Cytosolic LPS Sensing Pathway: Gene Identification via Genome-wide siRNA Screen;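 further: robust z of the log signal after scaling to non-targeting control siRNA wells of the plate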
Conditions: RAW264.7 macrophages, IL-1a HTRF, actives lie on both sides, screened at 100 nM (by protocol), cells primed 5 h with Pam3CSK4 first
Procedure, shortened: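 Using IL-1a HTRF as read-out, the screen measured release from RAW264.7 cells after 48h siRNA knockdown (100 nM), 5 h Pam3CSK4 priming and 24 h cytosolic LipidA. Values were expressed relative to negative-control wells as robust z-scores.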

| Sequence | z-score |
| --- | --- |
| GCUAAUACUGAAAUCGAUGTT against Ccdc73 | 1.02 (inactive) |
| GGAUUCCUCUAACACAUUUTT against Keg1 | 2.07 (active) |
| GGUCGUGUUCGAGCAAACCTT against Tpi1 | -0.725 (inactive) |
| GCAUGCACUUAAGAUUCUATT against Lypd6b | 0.595 (inactive) |
| GGAAGACUUGUUCAACUGGTT against Grwd1 | -0.88 (inactive) |
| GGAUUUACCUUACAAAAGUTT against Aff2 | 0.578 (inactive) |
| GCUGGGUUAUGAGAUUUCUTT against Tns2 | 2.26 (active) |
| CGGCUCGUUGAAGAACAAATT against Afap1 | -1.32 (inactive) |
| GGGCCACUUUCCAAUUCAATT against Tectb | 0.817 (inactive) |
| GCAAUGGUGGUUCUAAUAUTT against Cmya5 | -0.00244 (inactive) |
| GCAAAAUUAUCAGUGAGGATT against Nt5c3b | -2.54 (active) |
| GGAAUUUCAUGGCAAGGGUTT against Fmc1 | 0.652 (inactive) |
| GGUGAGUUUUGCUAAAAGUTT against Syp | 0.783 (inactive) |
| GGUCUGAUUCACCAUAAUUTT against Sspn | 0.313 (inactive) |
| GAUCCUCACGAAAUAGGUATT against Olfr1372-ps1 | 0.737 (inactive) |
| CCCAACAAGAGUAUCUAUGTT against Foxh1 | -0.125 (inactive) |
| GGAGUAGAUUUAAAAGGCATT against 4933440M02Rik | 0.145 (inactive) |
| GCCUCGAUUGGCCACAUUUTT against Atp5l | 4.61 (active) |
| GGUUAUUCUGGUACAGGUUTT against Fndc3a | 0.191 (inactive) |
| CGUAACUGAGUCAAUUAGUTT against Intu | 0.128 (inactive) |
| GCUCGCCUGCAUUUCAUCATT against Pank4 | 3.3 (active) |
| GGAAGAUGUCUCCUAUGAGTT against Hebp1 | -2.42 (active) |

| Sequence | z-score |
| --- | --- |
| GCAUGACAGGAAACUCUCUTT against Olfr1308 | -0.825 (inactive) |
| GGUCUUGCUAUUUGUGAUATT against Olfr1294 | 0.617 (inactive) |
| GGGAAAGCCAUCCUUCACUTT against Erich5 | 0.288 (inactive) |
| GGAGUAAAGACAUUCAGGATT against Nlrp4f | 0.716 (inactive) |
| GGGUGGAAAAUUUCAGUUUTT against Ube2f | -0.957 (inactive) |
| GCAAACGACUGUGACAAAATT against Ly6m | -0.0028 (inactive) |
| GGAGCAUUGCUCUUCUUCATT against Get4 | -0.073 (inactive) |
| GGCCAUAGUGAAGAAAGAATT against Plaat3 | -0.754 (inactive) |
| GGAGGAAACACAUCAUUUGTT against Tmem131 | 1.15 (inactive) |
| CGGGCAUGAUGAAUCGAUGTT against Ldhd | 1.83 (inactive) |
| GGCAAGAUGCACAAGACUUTT against Cacna1s | 2.6 (active) |
| GCAGACUCAUGCACUUGAATT against Olfr1165-ps | -0.321 (inactive) |
| GGAAGUAAAGCUCUACAAGTT against Vps28 | 0.236 (inactive) |
| GGUGUCCAGUCAAUAAGAGTT against Msx3 | -0.0298 (inactive) |
| GCUGCUAGCAAAAAGAACUTT against Yaf2 | 2.24 (active) |
| GCAAAUUUAAGAGAAGUUGTT against Dse | -0.132 (inactive) |
| GGCGUGUGCAAGAAAAUCGTT against Cacng3 | 2.53 (active) |
| GGAAGCUACAUGCUGUUCCTT against Anln | 0.737 (inactive) |
| GGUGGACGUACUUUUUAACTT against Gata3 | 2.59 (active) |
| GCUUCAGCCAUUUCACCUUTT against Rnaseh2c | 0.108 (inactive) |
| CCCAAAGCCCUUUUAAACUTT against Hmbs | 0.301 (inactive) |
| GGAGCUGAGGGAACCUUGUTT against Slc35c1 | -2.67 (active) |

| Sequence | z-score |
| --- | --- |
| GGCAGACCCAUAAUUAAUCTT against Arsk | -0.567 (inactive) |
| GGAUCAAAAGGUGAAUGCUTT against Vmn1r67 | -2.54 (active) |
| GGUCAUAGAGACAGACUACTT against Lcn12 | -0.378 (inactive) |
| GGUAGAUCAUGGCCAUCCUTT against Ntf5 | 2.04 (active) |
| GGUGGUCACCAAGAAGUUUTT against Prps2 | 2.52 (active) |
| GCUAUCAUGAAGCUAAAUGTT against Igf2bp1 | 0.267 (inactive) |
| GGCUGUUUUACAUCAUCCCTT against Ust | -0.227 (inactive) |
| GGUAGACACCUUGUUCUUATT against Nap1l3 | 1.03 (inactive) |
| GAUAAUUUGCACAUCCUCUTT against Nrn1l | -0.999 (inactive) |
| GGUCACGGAGAAACUAAAGTT against Ppme1 | 0.703 (inactive) |
| GCCAGUCAUUCAGUAAAGUTT against Mysm1 | -1.15 (inactive) |
| GGUCCUCUCAGACAUGAAGTT against Pagr1a | -0.237 (inactive) |
| GGUGGAAAAGUGAAAAAGGTT against Ddx18 | 0.158 (inactive) |
| GGGUUGCCACAUGUUAUAUTT against Smad2 | -0.0821 (inactive) |
| GCUACUUCAUGGAAUCUUCTT against Mrgprb8 | -0.668 (inactive) |
| CGACUGAUAGAUGAGUAAATT against C130026L21Rik | 0.424 (inactive) |
| GCUUUGAGACCUAAUGAUGTT against 1810024B03Rik | -0.469 (inactive) |
| GGAUUUGACCGGCUAAUACTT against Snrnp40 | -0.776 (inactive) |
| GAUCUCAAACAUUCUAUGCTT against Lce1c | -1.14 (inactive) |
| CGUAGCUAUUCUGGUUGUCTT against H2-Q6 | -0.616 (inactive) |
| CCUUCGUGUUCACUUUAAGTT against Rpl17 | -1.5 (inactive) |
| GGUUUCACAUUCAUCAACUTT against Ccdc14 | -1.02 (inactive) |

| Sequence | z-score |
| --- | --- |
| GCGGAAGUCGACCUUUGAUTT against Cd164 | -0.238 (inactive) |
| GCAAUCGACCGCAUCCUAATT against Gm4827 | -1.32 (inactive) |
| GCCGAGAUGGUCAUAAGCUTT against Rbbp5 | 1.99 (inactive) |
| GCUAGUUAAUGGUAACAUATT against Sult1d1 | -1.68 (inactive) |
| GCCUCCUGAAUGAUGACAUTT against Klk1b24 | -0.97 (inactive) |
| GCUGCACAAGUGAUAUCCGTT against Trim26 | 0.397 (inactive) |
| GCCCGGAGAAUAUUAACUATT against Mllt11 | 2.21 (active) |
| GGCUAACCGUAUCAGUCAUTT against Podnl1 | -1.23 (inactive) |
| GCUUUAAAUAGAGACUAUCTT against Sox30 | 1.15 (inactive) |
| GGUGCUAAGAAAAUCAAAGTT against Ryr2 | 3.64 (active) |
| GGAGGAAUUUCAAAUACUATT against A530032D15Rik | 0.853 (inactive) |
| GGAUCUGCAUUUCACUAUUTT against Pi4ka | 0.818 (inactive) |
| GGGUUGAUAGAAGUUUUUATT against Cpeb1 | 0.612 (inactive) |
| GGAGACCUUCAGCUUGGAATT against Zfp260 | 0.0537 (inactive) |
| GCAUCUCUCUAAUAGCCUUTT against Nop16 | 1.24 (inactive) |
| GCUCUUCCGCACUUUCAUUTT against H2al1m | 1.37 (inactive) |
| GGCCUUGAAUGAGCAUCAUTT against Krr1 | 0.548 (inactive) |
| GCAAUAAGGGCAUUAUAAATT against Wdhd1 | -0.407 (inactive) |
| GGAACAAGUAAAAUUCGUCTT against Tssk2 | 1.71 (inactive) |
| GGAGGUUGUGAUCUUGAAATT against Tbc1d23 | -0.000244 (inactive) |
| GGGAUCAAUGUCAUCCUUUTT against Nif3l1 | -0.442 (inactive) |
| CCUUUAAAGUAAGCAUGUGTT against Slc27a4 | 0.112 (inactive) |

| Sequence | z-score |
| --- | --- |
| CCAGAGUAAUUCAUCAUACTT against Agxt | 0.172 (inactive) |
| GGGACUCUUCACUUGAAAUTT against Ccl3 | -3.8e-05 (inactive) |
| GGCCAGUGUGUGGUCUAAGTT against Cd1d2 | 1.89 (inactive) |
| CGAGAAGGAUAUAAUUGUUTT against Klhl18 | 0.449 (inactive) |
| GCCUAUCUACGACCUCAUCTT against Kel | -0.768 (inactive) |
| GGGAAGUCAUUCACAUAUUTT against Rab39b | -1.58 (inactive) |
| GCCUGAUAGUGCAGAAACATT against Rabl2 | -0.233 (inactive) |
| GGAACUGUUUGACAGUGAGTT against Pex19 | -0.811 (inactive) |
| GGGAUCCUUAUUUCAUACUTT against Olfr868 | 1.16 (inactive) |
| CCGAAAAAUAUGUUUUCCGTT against Mettl4 | 2.87 (active) |
| GCCUGUGGUGAUUCUCUUGTT against Tmem53 | -0.093 (inactive) |
| GGAGAUGAACCAUUAUGUCTT against Mycbp | -2.03 (active) |
| GGUAACAUGGCAGAUUUUATT against Aif1l | 0.618 (inactive) |
| GCCACGUUCAAACAGUACCTT against Slc1a7 | 3.94 (active) |
| GGCAUAUGUUGAAACUAUUTT against Sel1l3 | 1.29 (inactive) |
| GCAGCAGGAAGGAUCAUUCTT against Ly6h | -0.0488 (inactive) |
| GGCCGUUUCACUACCAUUCTT against Ier2 | 0.259 (inactive) |
| CGAACUGAAGGUUUUCAAUTT against Knstrn | 0.422 (inactive) |
| GCGAUGACCAAAAAUAUUGTT against Tmc1 | -0.0131 (inactive) |
| GGUUGACGAAAUGACUAUATT against Adh4 | -0.105 (inactive) |
